Sampled rows, rich in hits. Any-hit rate of the full collection: about 19%.
Pf growth 48h – inhibits P. falciparum growth in the first generation, 48 h; 310,000 tested, 5.9% active; Potency, µM (doses to about 28.7 µM), for the others: top-dose activity change, negative = inhibition, most hits filed as inhibitors; P. falciparum luciferase growth in erythrocytes, 48 h; further: potency means the concentration at half of the fitted maximal effect; on the % scale 0 is the no-effect control and ±100 the full control effect
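Luciferase-expressing P. falciparum in infected erythrocytes (2% hematocrit, 0.1% parasitemia final) in RPMI 1640/0.5% Albumax were exposed to compound for 48 hours at 37 C, 5% CO2; growth read as luminescence.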
MARV entry inh – Marburg virus entry inhibition | 300,000 tested, 1.8% active | AID 540276 | Marburg virus pseudotyped entry inhibition, cell reporter | Potency, µM (highest dose often 37.8 µM), inactives show top-dose activity change, negative = inhibition, most hits filed as inhibitors; calls by dose curve; tested in HEK293 cells; further: potency means the concentration at half of the fitted maximal effect; on the % scale 0 is the no-effect control and ±100 the full control effect
Shiga inhibitor – inhibitors of Shiga toxin in Vero cells; Vero cells, Shiga toxin protein synthesis inhibition reporter; inhibition, % at 38.7 µM; 290,000 tested, 9.2% active; AID 2315; in the data active means inhibition mostly above about 28%, no sharp cut-off; inactive means mostly below about 43%; further: 0% is about no effect
Cycloheximide cs – affects cycloheximide protein synthesis inhibition readout, counter-screen; 300,000 tested, 12% active; cell reporter, cycloheximide protein synthesis inhibition counterscreen; max response, %; in the data active means max response mostly above about 13%, no sharp cut-off; inactive means mostly below about 14%; further: read at 38.3 µM for the half of the compounds with a filed dose; 0% is about no effect
Pf growth 96h – P. falciparum growth inhibition at 96 hours; P. falciparum luciferase reporter growth, 96 h; Potency, µM (top dose mostly 28.7 µM), for inactives: top-dose activity change, negative = inhibition, hits mostly inhibitors; 320,000 tested, 6.9% active; AID 504834; further: potency means the concentration at half of the fitted maximal effect; on the % scale 0 is the no-effect control and ±100 the full control effect
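Luminescence readout: decreased luciferase signal marks inhibited growth of reporter-expressing P. falciparum in infected red cells (2% hematocrit, 0.05% parasitemia final), exposed to compound two generations (96 h, 37 C, 5% CO2).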
Lassa entry inh – blocks Lassa virus binding to or entry into cells | 300,000 tested, 1.2% active | Potency, µM (titrated, usually from 37.9 µM), for the others: top-dose activity change, negative = inhibition, actives largely listed as inhibitors | Lassa virus pseudotype entry inhibition, cell reporter; calls by dose curve; tested in HEK293 cells; further: potency means the concentration at half of the fitted maximal effect; on the % scale 0 is the no-effect control and ±100 the full control effect; nearly all actives have a fitted effect of over 50% in size
Active calls of the source: *; i = inactive; ? = inconclusive; nt = no result given; [ ] = another dose, or the depositor's remark. Unless noted, the call rests on the fitted dose curve; in most records, active means well fitted inhibition curve with a large enough effect; inconclusive means small, poorly fitted or top-dose-only effect, or another doubt; inactive means no such curve, though single readings can be large or run the other way.

SMILES	Pf growth 48h	MARV entry inh	Shiga inhibitor	Cycloheximide cs	Pf growth 96h	Lassa entry inh
CCc1ccccc1NC(=O)CN(C)C(=O)Cn1ncc(Cl)c(Cl)c1=O	-22.3%	?	-22.3	-10.7	5.8%	?
O=C(NNC(=O)c1ccc([N+](=O)[O-])cc1Cl)c1ccncc1	25.4%	?	-4.5	-1.0	5.2%	?
Nc1nc(-c2ccc(NC(=O)c3ccco3)cc2)cs1	11.2%	5.01µM*	40.3*	16.9*	123.4%	?
Cc1csc2sc(-c3ccnc(SCC(=O)NCc4ccccc4)n3)c(C)c12	-14.1%	?	-9.8	0.5	0.7%	?
C=CCn1cnc2c(nnn2-c2ccc(C)c(C)c2)c1=O	125.8%	11.8%[46.1 µM]	88.0*	40.1*	67.6%	1.2%
CC(=O)N1CCc2cc(Br)cc(S(=O)(=O)N3CCCCC3)c21	2.62µM*	-0.6%[46.1 µM]	-5.6	1.1	?	-23.6%[46.1 µM]
COc1cccc(C=Nc2ccccc2C(=O)Nc2ccccc2)c1O	87.7%	-31.5%	77.5*	54.6*	125.9%	?
Cc1cc(C(=O)CN2C(=O)c3cccc(N)c3C2=O)c(C)n1Cc1cccs1	nt	?	83.5*	34.0*	11.1%	?
O=C(CN1C(=O)COc2ccc(S(=O)(=O)N3CCCC3)cc21)N1CCN(c2cccc(C(F)(F)F)c2)CC1	nt	4.3%[46.1 µM]	nt	nt	nt	15.6%[46.1 µM]
CC1CCN(CCCCOc2ccc(C(C)(C)C)cc2)CC1	-53.3%	nt	-8.5	-2.0	?	nt
CCOC(=O)N1CCN(C(=O)CCn2nc(-c3ccc(Cl)cc3)ccc2=O)CC1	-8.5%	-3.5%	-13.4	-3.3	?	-18.1%
CC(C)C(O)(C#CCN1CCCCCC1)c1ccccc1 (stereo not given)	?	-16.0%[46.1 µM]	-6.3	14.5*	-1.0%	-3.2%
NC(=O)NC1NC(=O)NC1=O (stereo not given)	-1.9%	nt	18.9	-5.9	?	nt
Cc1[nH]n(C(N)=S)c(=O)c1N=Nc1ccc(Br)cc1	2.1%	nt	42.4*	27.1*	21.1%	nt
Cc1ccccc1-c1ccc(C(=O)NCc2ccccc2)o1	17.2%	11.1%	10.8	13.6*	-9.9%	?
O=C(CSc1nc2ccccc2o1)Nc1ccccc1N1CCOCC1	nt	?	24.3	-0.1	?	5.2%
Cc1cc(=O)oc2cc(NC(=S)NCc3ccccn3)ccc12	21.0%	nt	33.7*	17.0	-6.9%	nt
Cc1cc(C)cc(NC(=O)c2cc(S(=O)(=O)NCc3ccco3)ccc2F)c1	20.7%	?	45.5	14.6*	3.8%	-15.0%
O=S(=O)(c1ccc(F)cc1)N1CCN(C(=S)NCc2ccccc2)CC1	?	-10.8%[46.1 µM]	-24.2	-0.6	?	15.7%[46.1 µM]
Cc1nn(CC(=O)NCCCN2CCC(Cc3ccccc3)CC2)c(=O)c2cc(-c3ccccc3)nn12	?	nt	-3.6	8.8	4.15µM*	nt
COCCCNS(=O)(=O)c1ccc2c(c1)OCCO2	24.2%	27.4%	-11.7	-2.3	8.3%	-3.6%
COc1ccc2cc(CN(Cc3ccco3)C(=S)NCC3CCCO3)c(=O)[nH]c2c1 (stereo not given)	?	?	-3.4	-0.5	-0.3%	?
CN1CCN(S(=O)(=O)Cc2ccccc2Cl)CC1	10.7%	nt	-4.2	-2.1	-7.7%	nt
O=C(CCC(=O)c1cccs1)OCc1nc2ccccc2s1	14.5%	2.3%	3.2	3.0	10.0%	-20.4%
CCCN1Cc2cccc(C(=O)Nc3ccccc3C(=O)OC)c2C1=O	nt	2.6%[46.1 µM]	nt	nt	nt	2.8%[46.1 µM]
SMILES	Pf growth 48h	MARV entry inh	Shiga inhibitor	Cycloheximide cs	Pf growth 96h	Lassa entry inh
Cc1ccc(N(CC(=O)NCC2CCCO2)C(=O)Cn2nnc(-c3cccs3)n2)cc1 (stereo not given)	-19.5%	2.1%[46.1 µM]	-3.6	-4.1	?	-0.1%
Cc1nn(-c2cccc(C(F)(F)F)c2)c(=O)c2ccccc12	22.7%	3.7%	nt	15.6*	2.0%	-4.1%
COc1cc(CNCCCCO)ccc1OCc1ccccc1F	42.2%	?	57.5*	18.1*	22.4%	-8.0%[46.1 µM]
CCCCCC[n+]1c(-c2ccc(Cl)cc2Cl)csc1Nc1ccccc1	1.17µM*	-23.1%	-2.7	-6.1	?	-2.4%
Cc1cc(C)cc(NC(=O)COC(=O)c2ccc(CN3CCCC3=O)cc2)c1	-12.1%	nt	nt	nt	-14.3%	nt
COc1ccc(CCNS(=O)(=O)c2ccc3c(c2)CC(C)N3C(=O)C2CCC2)cc1OC (stereo not given)	nt	nt	nt	nt	nt	-27.5%[46.1 µM]
CC1=C(C(=O)c2ccccc2)C(c2ccc(N3CCOCC3)cc2)NC(=O)N1 (stereo not given)	-28.5%	nt	-6.9	1.5	?	nt
O=C(NC(=S)Nc1ccccc1[N+](=O)[O-])c1cncc(Br)c1	7.5%	nt	38.2	-1.6	2.62µM*	nt
COc1ccc(N2CCN(S(=O)(=O)CCNC(=O)Cc3ccc(OC)c(OC)c3)CC2)cc1	nt	nt	nt	nt	nt	-18.9%[46.1 µM]
CC(C)CN(C(=O)COC(=O)c1ccc([N+](=O)[O-])o1)C1CCS(=O)(=O)C1 (stereo not given)	-20.9%	10.4%	-2.9	-5.2	-19.1%	1.7%
CC(C)C1S/C(=N/N=C/c2cccs2)NC1=O (stereo not given)	37.2%	26.5%	-4.5	1.2	20.2%	-15.2%
CC1=Nc2ccccc2/C1=C\c1nc(-c2ccccc2)oc1O	nt	-3.2%	-7.0	0.4	-16.1%	1.6%
N#Cc1nc(Cc2ccccc2)oc1N1CCCC1	-6.9%	3.8%[46.1 µM]	35.0*	26.4*	-15.0%[5.75 µM]	7.9%[46.1 µM]
N/C(=N\OC(=O)c1ccc(Cl)cc1Cl)c1ccc(Cl)cc1	347.3%	?	114.4*	49.7*	-94.1%	?
CC(=C/c1ccc(C(C)C)cc1)/C=N/NC(=O)CSc1ccccn1	?	26.8%	156.9*	71.3*	-15.2%	-18.6%
Cc1cc(OC(=O)c2ccc(F)cc2)c([N+](=O)[O-])c(=O)[nH]1	-2.6%	nt	3.1	-0.7	1.7%	nt
COC(=O)c1cc(OC)c(OC)cc1NC(=O)c1ccc(C)o1	nt	?	-15.3	6.0	5.22µM*	-18.1%
Cc1ccc(N=Nc2c(C)[nH]n(C(N)=S)c2=O)cc1	?	-25.7%[46.1 µM]	56.1	26.2	?	?
CN(C)/C=N/c1ncc(C(=O)c2ccc3ccccc3c2)s1	34.7%	?	31.9	33.4*	42.3%	-0.2%
COc1ccc(CCNC(=O)Cn2cc(S(=O)(=O)Cc3ccccc3F)c3ccccc32)cc1OC	nt	nt	nt	nt	nt	-1.3%[46.1 µM]
Cc1ccc(N2CC(C(=O)Nc3ccccc3C(=O)N3CCOCC3)CC2=O)cc1 (stereo not given)	9.7%	nt	2.0	-3.0	-58.7%	nt
Cc1c(C(=O)OC2CCCC2)[nH]c2c1C(=O)CC(c1ccco1)C2 (stereo not given)	7.38µM*	nt	-1.4	0.8	?	nt
